Screening data: PubChem BioAssay, several laboratories
Compounds with a hit are over-represented: about 2.5% of the library has one in this group of screens.
Jurkat NFkB inh: lowers PMA/ionomycin-induced NF-kB signal in Jurkat cells; PMA/ionomycin-induced NF-kB luciferase reporter, luminescence; actives 0.53% (n = 330,000); inhibition, % at 4 µM; AID 435003; in the data active = inhibition above about 50%
KLF5 inhibitor: suppresses KLF5 promoter-driven expression. DLD-1 KLF5 promoter-luciferase reporter, luminescence. AID 1700. inhibition, % at 5 µM. actives 0.23% (n = 290,000);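 active = inhibition above a per-plate limit of that plate's mean compound inhibition plus 3 SD, cut at about 60% in these data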;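 also: higher means less KLF5 promoter-driven luciferase light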
ANO1 activ: activators or potentiators of mouse TMEM16A chloride channel; AID 623877; Q8BHY3; actives 0.3% (n = 340,000); B-score at 10 µM; HEK293 TMEM16A/YFP-H148Q/I152L, iodide quench fluorescence; hits give low values;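 active = fluorescence-ratio B-score plate-corrected deviation score at least 3 library SD below zero, with starting fluorescence score within 5 deviations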;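 also: channel opened by trigger with iodide after compound preincubation; score built on the fluorescence ratio of max minus min over baseline; more negative score means more quench and so TMEM16A activation or potentiation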
Target sequence (Q8BHY3 whole entry, looked up): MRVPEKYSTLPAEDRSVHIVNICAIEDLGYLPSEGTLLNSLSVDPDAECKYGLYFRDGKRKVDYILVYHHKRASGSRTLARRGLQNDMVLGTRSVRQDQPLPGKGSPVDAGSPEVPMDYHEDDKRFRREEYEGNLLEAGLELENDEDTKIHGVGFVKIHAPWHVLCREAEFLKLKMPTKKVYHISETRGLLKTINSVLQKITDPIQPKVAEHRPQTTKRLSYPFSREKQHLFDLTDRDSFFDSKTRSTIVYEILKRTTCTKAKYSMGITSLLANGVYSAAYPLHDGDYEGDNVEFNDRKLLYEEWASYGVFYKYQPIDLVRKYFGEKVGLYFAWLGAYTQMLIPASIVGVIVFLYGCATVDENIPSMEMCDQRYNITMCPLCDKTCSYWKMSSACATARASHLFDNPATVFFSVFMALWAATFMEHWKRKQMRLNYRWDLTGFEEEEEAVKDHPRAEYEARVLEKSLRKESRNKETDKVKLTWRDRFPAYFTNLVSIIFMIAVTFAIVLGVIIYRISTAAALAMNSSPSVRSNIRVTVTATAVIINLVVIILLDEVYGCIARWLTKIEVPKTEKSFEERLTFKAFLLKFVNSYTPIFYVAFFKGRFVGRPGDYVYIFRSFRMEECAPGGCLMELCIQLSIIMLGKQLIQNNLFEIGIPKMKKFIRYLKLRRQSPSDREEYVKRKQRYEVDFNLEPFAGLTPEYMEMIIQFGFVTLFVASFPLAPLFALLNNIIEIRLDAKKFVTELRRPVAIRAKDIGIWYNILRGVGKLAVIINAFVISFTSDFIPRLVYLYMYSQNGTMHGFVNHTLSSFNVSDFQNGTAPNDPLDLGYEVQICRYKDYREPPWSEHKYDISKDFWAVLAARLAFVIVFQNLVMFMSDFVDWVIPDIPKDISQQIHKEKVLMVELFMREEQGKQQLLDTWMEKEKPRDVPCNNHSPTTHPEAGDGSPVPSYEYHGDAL
aSyn UTR inh: MLPCN primary screen, SNCA 5' untranslated region; AID 1813; actives 0.82% (n = 300,000); inhibition, % (tested at 7.5 µM); alpha-synuclein 5'UTR reporter, inhibitor activity; in the data active = inhibition above about 60%;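 also: H4 neuroglioblastoma cells stably carrying SNCA 5'UTR luciferase fusion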
TMEM16A inh: inhibitors of mouse TMEM16A calcium-activated chloride channel. Q8BHY3. HEK293 TMEM16A/YFP iodide influx fluorescence, ionomycin. normalized B-score (activity score, 25-100; higher = stronger inhibition) at 10 µM. actives 1.2% (n = 310,000);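 active = ratio plate-corrected score three or more library SD toward inhibition, starting fluorescence score within five deviations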;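 also: score derived from kinetic fluorescence span divided by baseline fluorescence per well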
697 NFkB inh: lowers PMA/ionomycin-induced NF-kB signal in 697 B cells | 697 B-cell NF-kB luciferase reporter, 16 h | inhibition, % at 4 µM | actives 0.33% (n = 330,000) | AID 435022; in the data active = inhibition above about 35%
Large screens that a line does not name were inactive.

COc1ccc(S(=O)(=O)N2CCN(C(=O)C3CC(=O)N(c4ccccc4F)C3)CC2)cc1OC (stereo unspecified)	none (no result: Jurkat NFkB inh, KLF5 inhibitor, aSyn UTR inh, TMEM16A inh, 697 NFkB inh)
COc1cccc(N2[C@@H](CC(C)=O)c3ccc(/C=C/C(C)=O)cc3S2(=O)=O)c1	none (no result: KLF5 inhibitor)
COC(=O)[C@@]12CCCN1[C@H](c1ccc(-c3ccc(OC)cc3)cc1)[C@@H]1C(=O)N(C)C(=O)[C@@H]12	none (no result: KLF5 inhibitor)
CCN(CCNC(=O)C1CCN(Cc2nc(-c3ccc(Cl)cc3)oc2C)CC1)c1ccccc1	TMEM16A inh 100
Cc1ccc(S(=O)(=O)N2CCOCC2)cc1NC(=O)COC(=O)C1(C)CC1(Cl)Cl (stereo unspecified)	none (no result: KLF5 inhibitor, aSyn UTR inh, TMEM16A inh)
Cc1ccc(OCc2nnc(SCc3nc4ccccc4[nH]3)n2Cc2ccco2)cc1	TMEM16A inh 100
CC(=O)Nc1nc2cc3c(cc2s1)OCCO3	none
Cc1nc(C(=O)O)cc2c1[nH]c1ccccc12	none (no result: KLF5 inhibitor)
Cc1cc(C(=O)N/N=C/c2cc(Br)ccc2OC(=O)c2ccc(Br)cc2)n[nH]1	aSyn UTR inh 84 (no result: ANO1 activ)
Cc1sc(NC(=O)CN(CCc2ccccc2)C(=O)C2CC2)c(C(N)=O)c1C	none
N/C(=N\OC(=O)c1ccc(F)cc1)c1cccc([N+](=O)[O-])c1	none
CCCCOc1ccc(-c2cc(C(=O)NNC(=S)NCC)c3ccccc3n2)cc1	TMEM16A inh 100
CC(=O)Nc1cccc(NC(=O)C(=O)NCC(c2ccco2)N2CCc3ccccc3C2)c1 (stereo unspecified)	none (no result: KLF5 inhibitor)
CCCN1CCc2c(sc(NC(=S)NC(=O)c3ccccc3)c2C#N)C1	ANO1 activ -5.4
Cc1ccc(/C=N/NC(=O)c2n[nH]c3c2CCCC3)cc1	aSyn UTR inh 77
O=C(N/N=C/c1cc(Br)c(Br)s1)c1ccncc1	aSyn UTR inh 84
COc1cc(OC)cc(C(=O)Nc2nc3ccccc3[nH]2)c1	none
CCOC(=O)c1ccc(NC(=O)c2cccc(S(=O)(=O)N3c4ccccc4CC3C)c2)s1 (stereo unspecified)	aSyn UTR inh 83
COc1ccc(-c2ccc(SC)nn2)cc1	aSyn UTR inh 75
CCc1ccccc1NC(=O)CSc1nnc(-c2cc(C)[nH]n2)n1N	none
CCN(c1ccccc1)S(=O)(=O)c1ccc2c(c1)OCCO2	none (no result: KLF5 inhibitor, aSyn UTR inh, TMEM16A inh)
Cc1cc(C)n2nc(C(=O)OCC(=O)N(C)CC(=O)Nc3ccccc3Cl)nc2n1	none (no result: KLF5 inhibitor)
Cc1ccc(C2=NN(CCC#N)C(=O)CO2)cc1	none
O=C(NCc1ccccc1)c1cccc(COc2ccc(Cl)cc2)c1	TMEM16A inh 25
N#Cc1ccccc1S(=O)(=O)N1CCN(CC(O)CN2CCOCC2)CC1 (stereo unspecified)	none (no result: KLF5 inhibitor, aSyn UTR inh, TMEM16A inh)
CCOC(=O)C(CCCCCOc1ccccc1[N+](=O)[O-])C(=O)OCC	none
CC1(C)CC(=O)C(C2C3=C(CC(C)(C)CC3=O)Oc3c(Br)cc(Br)cc32)=C(O)C1 (stereo unspecified)	TMEM16A inh 25
COc1ccc(C/C(O)=C(\C#N)c2nc3ccccc3s2)cc1	TMEM16A inh 100
CCCCc1nc(N2CCN(C(=O)c3ccco3)CC2)c(C#N)c2c1CCCC2	ANO1 activ -4.8, TMEM16A inh 100
CC(C)N(Cc1ccccc1)C(=O)CN1C(=O)NC2(CCCC2)C1=O	none (no result: KLF5 inhibitor, aSyn UTR inh, TMEM16A inh)
Cc1cccc(NC(=O)C2C3C=CC(O3)C2C(=O)O)c1C (stereo unspecified)	none
NC(=O)NC(=O)CN1c2cccc3cccc(c23)S1(=O)=O	ANO1 activ -6.9
N#CCCn1nc(-c2ccc(Br)cc2)cc1Nc1ccccc1NC(=O)C(F)(F)F	TMEM16A inh 100
C=CC[C@@H](CC(=O)NCCO)C(=O)NCCOC(=O)[C@@H](CC=C)Cc1ccc(F)cc1	none (no result: KLF5 inhibitor, ANO1 activ, aSyn UTR inh, TMEM16A inh)
CN(C)c1ccc(C(=O)OCC(=O)c2ccc[nH]2)cc1	none (no result: KLF5 inhibitor, aSyn UTR inh, TMEM16A inh)
CCC(C(=O)Nc1cccc(C(F)(F)F)c1)c1ccccc1 (stereo unspecified)	ANO1 activ -6.6
Nc1ccc2oc(-c3cccc4ccccc34)nc2c1	aSyn UTR inh 71
Cc1ccc(NC2=NCCCCC2)cc1C	none
CCS(=O)(=O)c1ccc(-c2csc(-c3ccccc3)n2)c(Cl)c1Cl	TMEM16A inh 25
Cc1ccc(Sc2ncccc2C(=O)O)cc1	none
C[C@H](CO)N1C[C@H](C)[C@@H](CN(C)C(=O)Nc2ccc(C(F)(F)F)cc2)Oc2ccc(NS(=O)(=O)c3ccccc3)cc2C1=O	none (no result: KLF5 inhibitor, aSyn UTR inh, TMEM16A inh)
Cc1ccc(C(C)C)cc1OCC(=O)N/N=C/c1ccc2c(c1)OCCO2	TMEM16A inh 100
Cc1cccc(CC(C)NC(=O)c2oc3c(F)cccc3c2C)n1 (stereo unspecified)	none
O=C(N/N=C/c1cccs1)c1n[nH]c2c1CCCC2	aSyn UTR inh 82
COc1ccc(NC(=S)NNC(=S)Nc2cccc(C(F)(F)F)c2)cc1	ANO1 activ -6.7
CC(=O)N(C(C)=O)c1ncc2c([nH]c3ccccc32)c1C#N	aSyn UTR inh 65
COc1ccc(C2=CC(=O)C[C@H](c3ccc(F)cc3)C2)cc1F	ANO1 activ -6.6 (no result: KLF5 inhibitor, aSyn UTR inh, TMEM16A inh)
Cc1ccc(C(=O)NCC(=O)OCc2csc(-c3ccccc3)n2)cc1	none
O=C(CCl)N1CCN(S(=O)(=O)Cc2ccccc2)CC1	none (no result: KLF5 inhibitor, aSyn UTR inh, TMEM16A inh)
Cc1cc(NC(=O)CSc2nnc(-c3ccccc3F)n2N)no1	none (no result: KLF5 inhibitor, aSyn UTR inh, TMEM16A inh)
Cc1ccc(Cn2c(C3CCCN3c3nc(-c4ccc(F)cc4)cs3)nc3cc(C(F)(F)F)ccc32)cc1 (stereo unspecified)	ANO1 activ -9.5 (no result: KLF5 inhibitor)
CN1/C(=C\C(=O)COC(=O)Cn2nnc(-c3ccccc3)n2)C(C)(C)c2ccccc21	TMEM16A inh 25
Cc1c2ccncc2cc2c1[nH]c1ccccc12	none (no result: Jurkat NFkB inh, KLF5 inhibitor, aSyn UTR inh, TMEM16A inh, 697 NFkB inh)
Cn1cc([N+](=O)[O-])c(C(=O)Nc2sc3c(c2C#N)CCC3)n1	aSyn UTR inh 64
CCC(C)NC(=O)CN1c2cccc3cccc(c23)S1(=O)=O (stereo unspecified)	ANO1 activ -7.2
COc1ccc(N2CCN(C(=O)C(Cc3ccccc3)n3cccc3)CC2)cc1 (stereo unspecified)	ANO1 activ -15
CCOC(=O)c1ccc2c(c1)N(CC#N)C(=O)C(C)(C)O2	TMEM16A inh 25
Cc1ccc2cc(CN(CC3CCCO3)C(=S)Nc3ccccc3)c(=O)[nH]c2c1C (stereo unspecified)	aSyn UTR inh 72
O=C(NNC1=C(C(=O)C(F)(F)F)CCC1)c1ccccc1O	TMEM16A inh 100
Cc1cc(F)ccc1NC(=O)C1CSC2(C)CCC(=O)N12 (stereo unspecified)	none (no result: KLF5 inhibitor)
COc1ccc(-n2cnnc2SCC(=O)NC2CCCCC2)cc1	none (no result: KLF5 inhibitor, aSyn UTR inh, TMEM16A inh)
COc1ccc(C2c3ccc4ccccc4c3Oc3ncn(CCN4CCOCC4)c(=N)c32)cc1 (stereo unspecified)	none
COCCSc1nnc(NC(=O)COC)s1	none
C=CCOC(=O)C1=C(C)NC(SCC(N)=O)=C(C#N)C1c1ccc(C)cc1 (stereo unspecified)	none
COc1ccc(Cl)cc1C(=O)NNC(=S)NC(=O)c1cc(-c2ccc(Cl)cc2)nc2ccccc12	TMEM16A inh 100
